Measured values published in PMC5540273 (PLoS ONE, 2017).

Experiments:
Details in all cases: concentration: 1 μM, replicates: in singlicate; n = 1
PDGFRB = test system: PDGFRB
PDPK1 = test system: PDPK1
PFTAIRE2 = test system: PFTAIRE2
PFTK1 = test system: T1, PFTK1
T1 construct: gene CDK14

PHKG1 = test system: PHKG1
PHKG2 = test system: PHKG2
PIK3C2B = test system: PIK3C2B
PIK3C2G = test system: PIK3C2G
PIK3CA = test system: PIK3CA
PIK3CB = test system: PIK3CB
PIK3CD = test system: PIK3CD
PIK3CG = test system: PIK3CG
PIK4CB = test system: T2, PIK4CB
T2 construct: gene PI4KB

PIKFYVE = test system: PIKFYVE
PIM1 = test system: PIM1
PIM2 = test system: PIM2
PIM3 = test system: PIM3
PIP5K1A = test system: PIP5K1A
PIP5K1C = test system: PIP5K1C
PIP5K2B = test system: PIP5K2B
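Also: KINOMEscan kinase panel screen.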

| SMILES | %Inh (PDGFRB) [%] | %Inh (PDPK1) [%] | %Inh (PFTAIRE2) [%] | %Inh (PFTK1) [%] | %Inh (PHKG1) [%] | %Inh (PHKG2) [%] | %Inh (PIK3C2B) [%] | %Inh (PIK3C2G) [%] | %Inh (PIK3CA) [%] | %Inh (PIK3CB) [%] | %Inh (PIK3CD) [%] | %Inh (PIK3CG) [%] | %Inh (PIK4CB) [%] | %Inh (PIKFYVE) [%] | %Inh (PIM1) [%] | %Inh (PIM2) [%] | %Inh (PIM3) [%] | %Inh (PIP5K1A) [%] | %Inh (PIP5K1C) [%] | %Inh (PIP5K2B) [%] |
| --- | --- | --- | --- | --- | --- | --- | --- | --- | --- | --- | --- | --- | --- | --- | --- | --- | --- | --- | --- | --- |
| O=C(Nc1ccccc1F)NC1CCN(c2ccnc(Nc3ccc(F)cc3)n2)C1 (stereo not drawn) [GSK1379722] | 8 | 14 | 7 | 14 | 13 | 0 | 0 | 0 | 0 | 0 | 0 | 0 | 100 | 0 | 0 | 0 | 0 | 0 | 45 | 14 |
| COC(=O)c1c(-c2ccccc2)c2cc(Cl)ccc2c(=O)n1Cc1ccc(S(C)(=O)=O)cc1 | 78 | 16 | 0 | 11 | 4 | 0 | 10 | 24 | 10 | 21 | 34 | 25 | 46 | 0 | 1 | 16 | 2 | 16 | 0 | 49 |
| Cn1cc(-c2ccc3c(c2)CCN3C(=O)Cc2cccc(C(F)(F)F)c2)c2c(N)ncnc21 [GSK2606414] | 55 | 6 | 18 | 0 | 6 | 0 | 0 | 2 | 0 | 0 | 0 | 0 | 6 | 0 | 0 | 0 | 0 | 0 | 0 | 0 |
| O=C(CCO)NCCn1ccc2ncnc(Nc3ccc(Oc4cccc(C(F)(F)F)c4)c(Cl)c3)c21 | 0 | 0 | 0 | 19 | 0 | 3 | 0 | 0 | 0 | 0 | 0 | 0 | 0 | 34 | 0 | 0 | 0 | 0 | 41 | 5 |
| COc1ccc(NC(=O)Nc2ccc(C)c(-c3ccc(C(=O)Nc4ccncc4)cc3)c2)cc1 [GSK1398475] | 100 | 0 | 20 | 24 | 0 | 0 | 0 | 0 | 0 | 0 | 0 | 0 | 0 | 0 | 0 | 0 | 3 | 0 | 17 | 0 |
| Nc1n[nH]c2nnc(-c3ccccc3)cc12 [SB-517389] | 5 | 0 | 17 | 24 | 0 | 1 | 0 | 0 | 0 | 0 | 0 | 0 | 8 | 0 | 8 | 0 | 0 | 0 | 0 | 18 |
| Nc1nc(-c2ccc3c(N)n[nH]c3c2)cc(N2CCCCC2)n1 [GSK2228768] | 8 | 94.6 | 1 | 9 | 0 | 0 | 0 | 0 | 0 | 0 | 0 | 0 | 0 | 0 | 0 | 0 | 0 | 0 | 31 | 4 |
| CCCc1ccc(S(=O)(=O)NC2CCN(c3ccnc(Nc4ccc(OC)cc4)n3)C2)cc1 (stereo not drawn) [GSK1379737] | 51 | 0 | 5 | 0 | 0 | 0 | 0 | 0 | 0 | 0 | 0 | 0 | 0 | 0 | 0 | 0 | 0 | 52 | 56 | 22 |
| COc1cc2c(Nc3cccc(NC(=O)c4ccccc4)c3)ncnc2cc1OCCCN1CCOCC1 [GSK223810] | 85 | 100 | 16 | 0 | 5 | 12 | 0 | 0 | 0 | 0 | 0 | 0 | 0 | 0 | 0 | 0 | 5 | 0 | 26 | 2 |
